We go through 83 compounds from paper PMC4336329 (PLoS ONE, 2015).

The structures appear in SMILES notation. The campaign covered roughly 310,000 compounds. About 14,000 (4.5%) showed an effect of 50% or more. Effects have a minus sign here. Many of the other results were omitted from the sample, so strong results are more common in it than they were.
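Also: peak tail current of the secondary pulse compared with the same well before compound.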

human ether-à-go-go-related gene (hERG) potassium channel, sequence (Q12809 whole entry, looked up): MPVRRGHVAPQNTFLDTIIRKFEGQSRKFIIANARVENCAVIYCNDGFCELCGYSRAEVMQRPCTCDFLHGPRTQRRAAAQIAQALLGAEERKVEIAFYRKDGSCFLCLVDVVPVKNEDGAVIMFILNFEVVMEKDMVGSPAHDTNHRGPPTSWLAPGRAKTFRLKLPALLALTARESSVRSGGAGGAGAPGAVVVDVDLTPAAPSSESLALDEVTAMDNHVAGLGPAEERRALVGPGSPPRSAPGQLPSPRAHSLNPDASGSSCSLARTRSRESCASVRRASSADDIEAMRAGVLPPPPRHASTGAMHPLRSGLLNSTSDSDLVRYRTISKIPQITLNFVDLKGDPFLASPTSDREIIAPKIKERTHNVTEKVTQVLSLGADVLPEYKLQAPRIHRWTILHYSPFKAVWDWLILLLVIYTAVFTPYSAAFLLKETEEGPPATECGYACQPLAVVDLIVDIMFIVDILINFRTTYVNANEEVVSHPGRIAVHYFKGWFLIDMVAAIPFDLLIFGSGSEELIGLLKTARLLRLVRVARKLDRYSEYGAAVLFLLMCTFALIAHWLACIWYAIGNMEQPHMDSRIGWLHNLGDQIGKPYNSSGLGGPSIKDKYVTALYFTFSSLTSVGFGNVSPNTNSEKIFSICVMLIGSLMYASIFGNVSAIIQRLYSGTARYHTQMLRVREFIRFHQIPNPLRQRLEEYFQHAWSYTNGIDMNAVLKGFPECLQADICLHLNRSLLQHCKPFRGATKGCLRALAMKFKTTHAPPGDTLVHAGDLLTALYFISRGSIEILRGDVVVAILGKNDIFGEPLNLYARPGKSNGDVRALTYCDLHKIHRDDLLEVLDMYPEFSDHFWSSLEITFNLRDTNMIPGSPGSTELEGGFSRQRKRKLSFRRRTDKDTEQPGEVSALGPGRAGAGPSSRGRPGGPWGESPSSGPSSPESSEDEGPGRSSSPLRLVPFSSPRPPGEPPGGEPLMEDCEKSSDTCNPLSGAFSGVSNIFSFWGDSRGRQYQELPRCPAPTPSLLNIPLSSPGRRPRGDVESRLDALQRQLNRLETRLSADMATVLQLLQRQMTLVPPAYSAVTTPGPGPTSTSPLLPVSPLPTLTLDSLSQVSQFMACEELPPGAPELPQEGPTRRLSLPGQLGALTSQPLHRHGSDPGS

The assay has as its target human ether-à-go-go-related gene (hERG) potassium channel (human, UniProt Q12809). The experiment in a line: primary screen, population patch clamp on CHO cells stably expressing hERG; higher = less effect of the substance.
Take `COC(=O)c1nn(-c2ccc(OC)cc2)c(=O)cc1NN`: the “hERG current change (%, negative = inhibition) at 10uM” value is reported as 26.7%.

`COc1ccc(OC)c(N/C(N)=N/c2nc(C)cc(C)n2)c1`: the “hERG current change (%, negative = inhibition) at 10uM” value is reported as -50.1%. Take `CCN(C(=O)COc1ccccc1)C1CCCCC1`: the “hERG current change (%, negative = inhibition) at 10uM” value stood at 7.42%.

Regarding `Cc1cccn2c(=O)c3cc(C(N)=S)c(=N)n(CCCN4CCOCC4)c3nc12`, the “hERG current change (%, negative = inhibition) at 10uM” value is recorded as -87.6%. `CC(=NCC1CCCO1)c1c(O)n(C2CCCCC2)c(=O)[nH]c1=O` (centres unmarked): the “hERG current change (%, negative = inhibition) at 10uM” value is recorded as -9.77%. In the case of `COc1cc(NC(=O)COC(=O)Cn2cnc3c2c(=O)n(C)c(=O)n3C)cc(OC)c1`, the “hERG current change (%, negative = inhibition) at 10uM” value is recorded as 1.05%. The figure for `Cc1ccc(O)c(Nc2c3ccccc3nc3ccccc23)c1` is -52.8%.

In the case of `CCOc1cc(CNCCc2ccc(S(N)(=O)=O)cc2)ccc1OCc1ccccc1.Cl`, the “hERG current change (%, negative = inhibition) at 10uM” value is -55.9%. Regarding `O=C(c1ccco1)N(CCC(c1ccccc1)c1ccco1)Cc1ccccc1` (centres unmarked), the “hERG current change (%, negative = inhibition) at 10uM” value was -14.8%.

Take `C/C(=N\Nc1nccnc1Cl)c1ccc([N+](=O)[O-])cc1`: the “hERG current change (%, negative = inhibition) at 10uM” value is -4.09%. The same measure for `COc1cccc(OCCOc2ccc(/C=C3\C(=N)N4N=C(S(C)(=O)=O)SC4=NC3=O)cc2OC)c1`: 23.4%; for `O=C(Nc1ccc(Cl)c(Cl)c1)N(CCCN1CCOCC1)Cc1cccnc1`: -55.5%.

With `Cc1ccccc1CSc1nnc(-c2ccccn2)n1C`, the “hERG current change (%, negative = inhibition) at 10uM” value is -1.96%. The same measure for `C=CCNC(=S)Nc1ccccc1`: -8.73%; for `COc1cccc(NC(=O)N2CCCC2C(=O)NC2CC2)c1` (centres unmarked): 3.61%. For the compound `CCn1c(C)nc2c(=O)oc3ccccc3c21`, the “hERG current change (%, negative = inhibition) at 10uM” value was -9.57%. Take `O=C(Nc1ccc(C(=O)N2CCCC2)cc1)c1ccc(F)cc1Cl`: the “hERG current change (%, negative = inhibition) at 10uM” value worked out at 0.232%. Consider `O=C(CSc1nc2ccccc2s1)NCCOc1ccc(Cl)cc1`, for which the “hERG current change (%, negative = inhibition) at 10uM” value is listed as -3.32%. With `COc1cc(C2NCC(c3ccc(Cl)cc3Cl)c3c2[nH]c2ccccc32)cc(OC)c1OC.Cl` (centres unmarked), the “hERG current change (%, negative = inhibition) at 10uM” value came out at 7.58%. The same measure for `Cc1cc(N2CCN(C)CC2)nc(-c2ccccc2O)n1`: -41.9%; for `O=C(NC(=S)NC1CCCCCCCCCCC1)c1cccnc1`: -4.46%. As to `COc1ccccc1CN(C)C(=O)c1ccc(S(=O)(=O)NCc2ccco2)cc1`, the “hERG current change (%, negative = inhibition) at 10uM” value is -14.9%.

On to `O=C(C1CCN(c2ncnc3c2nc2n3CCCCC2)CC1)N1CCN(c2ccccc2F)CC1`, for which the “hERG current change (%, negative = inhibition) at 10uM” value is recorded as -33.1%. As to `CCOc1cc(CN2CCN(CCc3ccccc3)C(CCO)C2)ccc1OC` (centres unmarked), the “hERG current change (%, negative = inhibition) at 10uM” value was -66.5%. Consider `COc1ccc(-n2c(Cc3cccn3C)nnc2SCC(=O)Nc2cccc(F)c2)cc1`, for which the “hERG current change (%, negative = inhibition) at 10uM” value is recorded as -54.3%. As for `O=C1c2cccc3cccc(c23)C(=O)N1CC1CCN(S(=O)(=O)c2ccc(F)cc2)CC1`, the “hERG current change (%, negative = inhibition) at 10uM” value is on record as 2.54%.

Take `CCc1cccc(NC2c3ccccc3C(=O)N2c2cccnc2)c1` (centres unmarked): the “hERG current change (%, negative = inhibition) at 10uM” value is given as -10.2%. For the compound `CCn1c(SCc2ccc(C#N)cc2)nnc1-c1ccc(S(=O)(=O)N2CCCCC2)cc1`, the “hERG current change (%, negative = inhibition) at 10uM” value is -70.7%. As to `O=C(COC(=O)c1ccccc1NC(=O)c1ccco1)NC1CC1`, the “hERG current change (%, negative = inhibition) at 10uM” value was -19%. `CCOc1c(Cl)cc(CNC(C)(C)CC(C)(C)C)cc1OC.Cl`: the “hERG current change (%, negative = inhibition) at 10uM” value turned out to be -13.2%. Turning to `CN(Cc1ccccc1)C(=O)COC(=O)c1ccc(S(=O)(=O)N(C)C)cc1`, the “hERG current change (%, negative = inhibition) at 10uM” value is -2.9%. As to `CCOC(=O)C1CCN(C(=O)C(C)Sc2ccc(Cl)cc2)CC1` (centres unmarked), the “hERG current change (%, negative = inhibition) at 10uM” value is given as -27.9%. On to `O=C(Nc1cc(C(F)(F)F)ccc1N1CCOCC1)c1cccnc1`, for which the “hERG current change (%, negative = inhibition) at 10uM” value was -42.3%.

On to `CN(Cc1cnn(C)c1)C(=O)C1CCC(=O)N(Cc2ccc(Cl)cc2)C1` (centres unmarked), for which the “hERG current change (%, negative = inhibition) at 10uM” value stood at -9.64%. Consider `Cc1ccc(NC(=O)C2CCCN(C(=O)c3ccc(Cl)cc3)C2)cc1C` (centres unmarked), for which the “hERG current change (%, negative = inhibition) at 10uM” value was -19.6%. The figure for `COc1ccc(CC(C#N)(CO)c2nc3ccccc3[nH]2)cc1` (centres unmarked) is -7.12%; for `Cc1ccc2c(c1)N(CCC(=O)NCCCN1CCCC1)C(=O)CO2` it is 12.7%.

As to `COCCn1nnnc1CN(CCc1ccccc1)Cc1cc2ccc(C)cc2[nH]c1=O`, the “hERG current change (%, negative = inhibition) at 10uM” value was -57.2%. The same measure for `Cc1cccc(NC(=O)N2C3CCCC2CC(NC(=O)C(C)(C)C)C3)c1` (centres unmarked): 1.47%; for `COc1cc2c3nnc(-c4ccc(F)cc4)c-3cn(Cc3cccc(F)c3)c2cc1OC`: 29.7%; for `CCN(CCCNC(=O)CC(C(=O)N1CCc2ccccc21)n1ccnc1)c1ccccc1` (centres unmarked): -45.6%. Turning to `CC(=O)c1ccc(S(=O)(=O)N2CCN(C(=O)CSc3ccc(F)cc3)CC2)cc1`, the “hERG current change (%, negative = inhibition) at 10uM” value is listed as 11.7%. Regarding `CCCn1c2c(c(O)c(C(=O)NCCCN(CC)CC)c1=O)CCCC2.Cl`, the “hERG current change (%, negative = inhibition) at 10uM” value is -55%. The same measure for `COC(=O)C1=C(c2ccc(OC(F)(F)F)cc2)C[C@@H]2CC[C@H]1N2C(=O)N1CCC(O)CC1`: -36.2%; for `Cc1cc(C)n(CCNC(=O)CC2C(=O)NCCN2Cc2ccccc2C(F)(F)F)n1` (centres unmarked): 8.81%; for `CC(C(=O)OCC(=O)c1ccc(F)cc1)N1C(=O)C2C3C=CC(C3)C2C1=O` (centres unmarked): -15.4%. As for `O=P(c1ccccc1)(c1ccccc1)c1nc(-c2ccccc2)oc1N1CCOCC1`, the “hERG current change (%, negative = inhibition) at 10uM” value was -20.5%. The same measure for `COc1ccc(CC(C)N2CCN(c3ccccc3)CC2)cc1OC` (centres unmarked): -64%. In the case of `COc1ccc(NC(=S)NN2C(C)CCCC2C)cc1` (centres unmarked), the “hERG current change (%, negative = inhibition) at 10uM” value is on record as 16.6%. The same measure for `Cc1cccc(NC(=O)c2nc[nH]c2C(=O)NCC(=O)OCc2ccccc2)c1`: 9.54%. For the compound `O=c1[nH]c(CN2CCN(S(=O)(=O)c3ccc4ccccc4c3)CC2)nc2ccccc12`, the “hERG current change (%, negative = inhibition) at 10uM” value is on record as 2.03%. With `CCOc1ccc(C(=O)N2CCCC2)cc1`, the “hERG current change (%, negative = inhibition) at 10uM” value was 5.24%. `CCOc1ccc(OCc2cccc(C(=O)N3CCCC3)c2)cc1`: the “hERG current change (%, negative = inhibition) at 10uM” value was -11.6%. The same measure for `Cc1ccc(Nc2nc(N)nc(CCl)n2)c(C)c1`: 16.1%; for `Cc1ccc(C)c(S(=O)(=O)N2CCC3(CC2)OCCN3S(=O)(=O)c2cccs2)c1`: 5.64%; for `S=C(NCc1ccccc1)N1CCCCC1`: -1.03%.

Take `COc1ccc(C[C@H]2CN3C(=NC[C@H]3Cc3ccccc3)N2CCNC(=O)c2ccc(C)c(Br)c2)cc1`: the “hERG current change (%, negative = inhibition) at 10uM” value is given as -69%. As for `O=Cc1c[nH]c2ccc(C(=O)c3ccccc3)cc12`, the “hERG current change (%, negative = inhibition) at 10uM” value is given as 3.97%. As for `CCCCNS(=O)(=O)c1ccc2nc(-c3cccnc3)cc(C(=O)NCC(OC)OC)c2c1`, the “hERG current change (%, negative = inhibition) at 10uM” value came to -2.03%. As to `Cc1ccc(S(=O)(=O)N2CCC(C(=O)OCc3c(C)noc3C)CC2)cc1C`, the “hERG current change (%, negative = inhibition) at 10uM” value is -15.8%. The same measure for `CN1CCNC(=O)C1CC(=O)N1CC=C(c2ccc(F)cc2)CC1` (centres unmarked): -3.88%. The same measure for `COc1cc(C(=O)OCCCN2CCCN(CCCOC(=O)c3cc(OC)c(OC)c(OC)c3)CC2)cc(OC)c1OC.Cl`: -67.8%; for `CCC(=O)c1ccc(OCC(O)Cn2nc(C)c(C(C)=O)c2C)cc1` (centres unmarked): -36.7%; for `O=C(CSc1nc2ccsc2c(=O)n1Cc1ccc(C(=O)O)cc1)NCc1ccco1`: 2.08%. Consider `COc1ccc(N(CC(=O)NCc2ccccc2OC)S(=O)(=O)c2ccccc2[N+](=O)[O-])c(OC)c1`, for which the “hERG current change (%, negative = inhibition) at 10uM” value was found to be 3.17%. Turning to `O=C(CSc1nc(=O)n(CCCN2CCOCC2)c2c1CCC2)Nc1ccc(F)cc1F`, the “hERG current change (%, negative = inhibition) at 10uM” value is -41.8%. The figure for `COc1cccc(CN(C)C(=O)CNC(=O)c2ccc3c(c2)OCO3)c1OC` is 15.3%; for `CCOC(=O)c1oc2cccc(O)c2c1CN1CCOCC1.Cl` it is -17.1%. Consider `CCC(CC)C(=O)Nc1cc(C(=O)OC)ccc1C(=O)OC`, for which the “hERG current change (%, negative = inhibition) at 10uM” value is recorded as -15.4%. On to `CCOC(=O)N1CCC(N2Cc3cccc(C(=O)NCc4ccccc4OC)c3C2=O)CC1`, for which the “hERG current change (%, negative = inhibition) at 10uM” value is -71.2%. As for `CCOC(=O)c1ccc(N2C(=O)c3n[nH]c(C)c3C2c2ccco2)cc1` (centres unmarked), the “hERG current change (%, negative = inhibition) at 10uM” value is recorded as -5.29%. The figure for `COc1ccccc1NC(=S)NC(=O)C(C)C` is -21.8%; for `O=c1oc2ccccc2c(N2CCCC2)c1CN1CCCC1` it is 13%; for `O=C(CSc1nnc(Cc2cccs2)n1Cc1ccco1)Nc1ccc(Cl)cc1Cl` it is -57.1%. `Cc1ccc(S(=O)(=O)NCc2ccccc2C)cc1`: the “hERG current change (%, negative = inhibition) at 10uM” value amounted to 11.6%. For the compound `O=C(Cn1ccsc1=NC(=O)c1ccco1)c1ccccc1`, the “hERG current change (%, negative = inhibition) at 10uM” value amounted to -6.93%. For `Cc1nn(-c2ccccc2)c(C)c1C(=O)NCc1ccc(S(N)(=O)=O)cc1`, the “hERG current change (%, negative = inhibition) at 10uM” value came out at 20.1%.

`COc1ccc(OCC(=O)N2CCc3c([nH]c4ccccc34)C2c2ccccn2)cc1` (centres unmarked): the “hERG current change (%, negative = inhibition) at 10uM” value is listed as 21.4%. With `COc1cc(NC(=O)Nc2ccc3c(c2)OCO3)cc(OC)c1OC`, the “hERG current change (%, negative = inhibition) at 10uM” value amounted to 31.4%. With `CCOc1ccc(NC(=O)NC(C)c2ccc3c(c2)OCO3)cc1` (centres unmarked), the “hERG current change (%, negative = inhibition) at 10uM” value was found to be 21.3%. Regarding `CCCn1c(=NC(C)=O)c(C(=O)OCC)cc2c(=O)n3ccccc3nc21`, the “hERG current change (%, negative = inhibition) at 10uM” value is on record as -9.98%. For the compound `Cn1cnnc1SCC(=O)Nc1cc(S(=O)(=O)N2CCCCCC2)ccc1Cl`, the “hERG current change (%, negative = inhibition) at 10uM” value worked out at -17.8%.

Take `COCCNC(=O)c1c(NC(=O)c2ccco2)n(Cc2ccccc2)c2nc3ccccc3nc12`: the “hERG current change (%, negative = inhibition) at 10uM” value is -16.9%.
